Results on three targets are retold here after the supplement of paper PMC10849652.

Experiment in all cases: log2 fold change, soluble protein after heating vs DMSO (PISA); higher = thermal stabilisation; K562 lysate, 10 uM; active = over 0.2 and 3.5 SD of the protein, either way, in both replicates (recomputed)
Compound in assay [1]: CCCS(=O)(=O)Nc1ccc(F)c(C(=O)c2c[nH]c3ncc(Cl)cc23)c1F
In a few lines:
(§1)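 Quantification was by TMTpro 16plex LC-MS/MS with equalised channel sums, applied to the supernatant after 21,000xg for 90 min. Samples were crude K562 extract at 1 mg/mL protein in PBS pH 7.4 with 1 mM MgCl2, treated with 10 μM compound for 30 min, heated for 3 min across 48°C-58°C, pooled and brought to 0.5% NP-40 at 4°C. Values are log-two fold changes in thermal stability relative to solvent controls, from duplicates.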

Compound in assay [2]: CCN(CCCOc1ccc2c(Nc3cc(CC(=O)Nc4cccc(F)c4)[nH]n3)ncnc2c1)CCOP(=O)(O)O [barasertib]
In a few lines: as §1

Compound in assay [3]: CC[C@@H]1C(=O)N(C)c2cnc(Nc3ccc(C(=O)NC4CCN(C)CC4)cc3OC)nc2N1C1CCCC1
In outline:
as §1

Compound in assay [4]: CC[C@@H]1C(=O)N(C)c2cnc(Nc3ccc(C(=O)N[C@H]4CC[C@H](N5CCN(CC6CC6)CC5)CC4)cc3OC)nc2N1C(C)C [volasertib]
In a few lines: as §1

Compound in assay [5]: CCn1c(C(=O)N(C2CC2)C2CC2)cc2c3c(ncn3C)c(Nc3cc(C)n(C)n3)nc21
In a few lines: as §1

Compound in assay [6]: CCn1cc(-c2ccnc3[nH]c(-c4cccc(CN(C)C)c4)cc23)c(-c2ccc(NC(=O)N(C)C)cc2)n1
In a few lines: as §1

Compound in assay [7]: CN1CCC(CNc2ccc3ncc(-c4cccc(OC(F)(F)F)c4)n3n2)CC1
In a few lines:
as §1

Compound in assay [8]: CN1CCN(c2nc(C3=C(c4c[nH]c5ccccc45)C(=O)NC3=O)c3ccccc3n2)CC1 [sotrastaurin]
In outline: as §1

Compound in assay [9]: CN1CCN(CCOc2cc(OC3CCOCC3)c3c(Nc4c(Cl)ccc5c4OCO5)ncnc3c2)CC1 [saracatinib]
In outline:
as §1

Of roughly 8,800 targets only a part is listed; those with a hit were picked by preference. About 0.5% of all pairs of compound and target were hits.

Chain of UniProt P62328 (P62328 whole entry, looked up): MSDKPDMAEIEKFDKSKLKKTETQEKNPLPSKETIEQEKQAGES
Chain of UniProt P04350 (P04350 whole entry, looked up): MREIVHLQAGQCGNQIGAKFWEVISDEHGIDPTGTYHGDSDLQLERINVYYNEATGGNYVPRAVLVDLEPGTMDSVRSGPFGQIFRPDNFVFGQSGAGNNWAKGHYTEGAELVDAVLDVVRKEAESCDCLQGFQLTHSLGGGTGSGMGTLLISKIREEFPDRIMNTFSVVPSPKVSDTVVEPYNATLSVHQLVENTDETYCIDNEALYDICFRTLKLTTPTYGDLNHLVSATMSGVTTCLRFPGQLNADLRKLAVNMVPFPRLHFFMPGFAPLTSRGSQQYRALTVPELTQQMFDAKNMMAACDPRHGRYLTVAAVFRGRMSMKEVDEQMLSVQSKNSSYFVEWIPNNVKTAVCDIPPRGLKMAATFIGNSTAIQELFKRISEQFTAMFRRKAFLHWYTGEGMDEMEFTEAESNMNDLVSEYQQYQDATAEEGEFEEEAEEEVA
Chain of UniProt P36897 (P36897 whole entry, looked up): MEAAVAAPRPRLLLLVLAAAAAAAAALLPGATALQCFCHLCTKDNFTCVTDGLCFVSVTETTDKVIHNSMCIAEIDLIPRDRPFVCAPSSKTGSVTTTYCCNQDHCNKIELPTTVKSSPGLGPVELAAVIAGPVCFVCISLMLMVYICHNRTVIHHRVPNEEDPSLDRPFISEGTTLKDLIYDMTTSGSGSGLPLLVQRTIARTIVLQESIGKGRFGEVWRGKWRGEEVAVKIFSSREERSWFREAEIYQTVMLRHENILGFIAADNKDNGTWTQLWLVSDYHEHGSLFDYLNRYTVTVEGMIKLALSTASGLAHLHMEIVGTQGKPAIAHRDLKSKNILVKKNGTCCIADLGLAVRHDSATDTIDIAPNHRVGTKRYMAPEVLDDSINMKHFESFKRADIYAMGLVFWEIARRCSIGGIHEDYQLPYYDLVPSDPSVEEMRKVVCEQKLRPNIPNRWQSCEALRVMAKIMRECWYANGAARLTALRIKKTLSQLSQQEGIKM

On to TMSB4X (UniProt P62328), for which the log2 fold change in [1] is -0.068 (inactive); in assay [2], 0.056 (inactive); in assay [3], 0.084 (inactive); in assay [4], 0.104 (inactive); in assay [5], -0.187 (inactive); in [6] it was -0.191 (inactive). Also, the log2 fold change is 0.371 (inactive) in [7] and 0.205 (inactive) in [8].

For TUBB4A (UniProt P04350), the log2 fold change in assay [1] was 0.036 (inactive); in assay [2], -0.006 (inactive); in assay [3] it was 0.045 (inactive); in [4], 0.104 (inactive); in assay [5] it was 0.02 (inactive); in [6], -0.09 (inactive). Also, the log2 fold change in assay [7] is 0 (inactive); in assay [9] it was -0.033 (inactive); in assay [8], -0.007 (inactive).

Consider TGFBR1 isoform 2 (UniProt P36897), for which the values for the log2 fold change in assay [3] and in assay [9] were -0.005 (inactive) and 1.04 (active), respectively.
